Data on 62 compounds can be found in PubChem BioAssay AID463173 (ICCB-Longwood Screening Facility, Harvard Medical School, 2010).

Hit rate of the full screen: of about 52,000 compounds, about 4,300 (8.3%) were called active. Only a selection was taken, and actives are over-represented in it overall. Unmarked numbers belong to inactive results. Rule as the data show it: active = survival mostly below about 52% (no sharp cut-off); inactive = mostly above about 56%.

The experiment deals with DeltatarO mutant. In words: S. aureus survival, RN4220 and DeltatarO strains – OD600, teichoic acid synthesis inhibitors, primary screen (AID 463173). As to conditions: S. aureus RN4220 wild type/DeltatarO growth, OD600, 18 h, hits give low values, screened at 18.75 µg/mL (by protocol).
With `O=C(C1CCC1)N1CCc2cc(S(=O)(=O)NCc3ccc(F)cc3)ccc21`, the survival is 93%.
Consider `CCc1ccc(CNC(=O)C2CCN(c3nnc(-n4c(C)ccc4C)s3)CC2)cc1`, for which the survival was 86%.
Turning to `COc1cccc(C2C3CN(C(C)=O)CC=C3C(C#N)=C(N)C2(C#N)C#N)c1` (configuration not stated), the survival was 93%.
For `N#C/C(=C\c1cn(Cc2ccc(C#N)cc2)c2ccccc12)C(=O)NCc1ccco1` the value was 67%.
For `COc1ccc(Br)cc1C(=O)Nc1ccc(-c2nc3cc(Cl)ccc3o2)cc1` the value was 43% (active); for `Cc1ccc2c(=O)cc(C(=O)NCc3ccccc3)oc2c1`, 39% (active).
Regarding `COc1ccc(NC(=O)CCSc2nc(-c3ccc(OC)cc3)cc(C(F)(F)F)n2)cc1`, the survival was 70%.
For the compound `CCOC(=O)c1c(C)oc2ncnc(NCCCN3CCN(c4cc(C)ccc4C)CC3)c12`, the survival was 101%.
In the case of `CCN(CC)CCn1c(=N)n(CC(O)COc2ccccc2C)c2ccccc21` (configuration not stated), the survival was 80%.
In the case of `Cc1ccc2cccc(NC(=O)c3ccc(OC(C)C)cc3)c2n1`, the survival was 95%.
Regarding `O=C(Nc1cccc(C(F)(F)F)c1)c1cccc(C(=O)Nc2cccc(C(F)(F)F)c2)c1`, the survival is 84%.
In the case of `Cc1cccc(OC(=O)c2cc(-c3ccc(Cl)cc3)on2)c1C` it was 106%; in that of `COc1ccc(OC)c(CNc2ncc(-c3ccc(Cl)cc3)n2C)c1`, 25% (active); in that of `Cc1cccc2c1-c1sc(C(=O)NCCc3ccc(Cl)cc3)cc1CO2`, 86%.
For `Cn1nc(C(=O)NCc2ccccc2)c2c1-c1ccccc1S(=O)(=O)C2` the value was 85%; for `CCOc1ccc(CCNC(=O)CCCc2nnc3n(CCCOC)c(=O)c4sccc4n23)cc1`, 91%; for `CCn1c(CN2CCCCC2)nc2cc(NC(=O)c3cc(OC)c(OC)c(OC)c3)ccc21`, 87%.
In the case of `COc1ccccc1C(=O)Nc1nc(-c2ccc(Br)cc2)ns1`, the survival was 86%.
Regarding `NC(=O)C1CCN(C(=O)c2cc(-c3ccccc3)on2)CC1`, the survival is 98%.
As for `COc1ccc(-c2nnc(SCc3cccc(Cl)c3)o2)cc1`, the survival was 22% (active).
In the case of `COc1ccccc1-c1ccnc2[nH]n(-c3ccccc3)c(=O)c12` it was 64%.
In the case of `CNC(=O)C1CCC(Cn2c(=O)c3sccc3n(CC(=O)NCc3ccc(C)cc3)c2=O)CC1` (configuration not stated) it was 80%; in that of `Cc1ccc(-n2ncc3c(NCCC4=CCCCC4)ncnc32)cc1C`, 119%; in that of `Cc1ccc(CCNC(=O)CCCc2nnc3n(C)c(=O)c4sccc4n23)cc1`, 86%.
On to `CCOc1ccc(/C=C(\C#N)C(=O)NCc2ccco2)cc1OC`, for which the survival is 113%.
In the case of `CCN1/C(=C2/SC(=S)N(N)C2=O)Sc2ccccc21` it was 77%.
As for `Cc1nc2ccn(Cc3cccnc3)c(=O)c2cc1C(=O)NCc1ccc(Cl)cc1`, the survival is 69%.
For `CS(=O)(=O)N1CCc2cc(C(=O)N3CCN(c4ccccc4F)CC3)ccc21` the value was 45%; for `C=CCc1cccc2cc(-c3nc4ccc(C)cc4[nH]3)c(=O)oc12`, 0% (active); for `O=C(N/C(=C\c1ccc(F)cc1)C(=O)N1CCOCC1)c1ccccc1`, 98%.
Take `Cn1c(=O)n(C)c2cc(NC(=O)C(F)(F)F)ccc21`: the survival was 94%.
Turning to `CCN(Cc1ccccc1)Cc1c(O)ccc2oc(C)c(C(=O)Nc3ccccc3C)c12`, the survival was 29% (active).
As to `CCC(Sc1nc2ccccc2c2nc(-c3ccccc3)nn12)C(=O)Nc1cccc(OC)c1` (configuration not stated), the survival is 94%.
For `CC(=O)N1c2ccccc2Sc2ccccc21`, the survival was 102%.
Regarding `CCC(=O)NC1CCC(c2ccccc2)CC1` (configuration not stated), the survival was 97%.
Turning to `Cc1ccccc1Cn1c(=O)n(CCc2ccccc2)c(=O)c2ccccc21`, the survival was 64%.
For `Cc1ccc(C)c(NC(c2ccccc2)c2nnc(-c3ccccc3F)o2)c1` (configuration not stated), the survival was 4% (active).
Take `O=C(CSc1ccc(-c2ccccn2)nn1)Nc1ccc(F)c(F)c1`: the survival is 27% (active).
For `CCOc1ccc(Nc2nc(C)c(NC(=O)c3cccc(OC)c3)c(Nc3ccc(OCC)cc3)n2)cc1`, the survival was 112%.
As to `Cc1nc2ccccn2c(=O)c1NC(=O)c1ccc(C(F)(F)F)cc1`, the survival was 0% (active).
For the compound `COc1ccc(-c2cc3nc(-c4ccccc4)cc(C(F)(F)F)n3n2)cc1`, the survival is 58%.
Take `CCc1ccc(NC(=O)CSC2=Nc3ccccc3C3=NC(CC(=O)NC4CCCCC4)C(=O)N23)cc1` (configuration not stated): the survival is 86%.
On to `Cc1nc(N2CCOCC2)c2c(C(=O)N3CCN(c4cc(Cl)ccc4C)CC3)c(C)oc2n1`, for which the survival was 46% (active).
For `Cc1ccc(NC(=O)Cn2c(=O)nc(-c3ccccc3F)c3cc(Cl)ccc32)c(Br)c1`, the survival was 79%.
Turning to `CC(C)Cn1c(-c2ccc(S(=O)(=O)N3CCCC3)cc2)csc1=Nc1ccccc1`, the survival is 58%.
As to `CCOc1ccc(CCNC(=O)c2cc3c(s2)-c2c(C)cccc2OC3)cc1`, the survival was 98%.
In the case of `Fc1ccc(C(c2nnc(-c3ccccc3)o2)N2CCN(c3cccc(Cl)c3)CC2)cc1` (configuration not stated), the survival is 91%.
For `Oc1ccccc1-c1nnc(SCc2ccccc2)o1` the value was 86%; for `COc1ccc(NC(=O)c2c(C)oc3ccc(O)c(CN4CCCCCC4)c23)cc1Cl`, 94%.
`COc1cccc(NC(=O)CN2C(=O)c3cccnc3Oc3ccc(Cl)cc32)c1`: the survival is 80%.
Turning to `O=C(C1CC2c3ccccc3C1c1ccccc12)N1CCOCC1` (configuration not stated), the survival is 86%.
With `CCc1ccc(S(=O)(=O)c2nnn3c2nc(NCc2cccc(OC)c2)c2cc(Cl)ccc23)cc1`, the survival is 105%.
For `CCN(CC)C(=O)c1sc2c(c1C)c(=O)n(-c1ccc(Cl)c(Cl)c1)c(=O)n2Cc1cc(=O)n2c(C)cccc2n1`, the survival is 32% (active).
`CC(Sc1nc(-c2ccccc2)cc(C(F)(F)F)n1)C(=O)N1CCCC1` (configuration not stated): the survival is 101%.
In the case of `Cc1nn(C(C)C(=O)NCc2ccco2)c(=O)c2nn(-c3ccccc3)c(C)c12` (configuration not stated) it was 37% (active).
As for `Cc1ccc(CNC(=O)CN(c2cccc(C)c2C)S(=O)(=O)c2ccccc2)cc1`, the survival was 73%.
In the case of `CCc1ccc(NC(=O)CCc2c(C)nc3nc(-c4cc(OC)cc(OC)c4)nn3c2C)cc1`, the survival was 111%.
Turning to `CC(=O)Nc1ccc(NS(=O)(=O)c2c(C)nc3sccn3c2=O)cc1`, the survival is 61%.
`CCc1ccc(S(=O)(=O)N2CCN(c3ccc(Cl)c(Cl)c3)CC2)cc1`: the survival is 118%.
Turning to `CCCCN(C)CCNC(=O)Cn1ncc2c([nH]c3ccccc32)c1=O`, the survival is 8% (active).
Take `CC(C)(C)c1ccc(C(=O)N2CCN(CCc3ccccn3)CC2)cc1`: the survival was 45%.
As to `Cc1ccc2nc(-c3cccnc3)c(Nc3ccc(C(C)C)cc3)n2c1`, the survival was 94%.
